The antibiotic and cytotoxicity screens of Wong et al. (2023)
Out of some 39,000 compounds screened, about 1,500 (3.8%) were called active. The sample holds actives, similar compounds and a random draw of the others, so the mix is not that of the screen.

The compounds below were run on HSkMC (human skeletal muscle cells) (assay: cytotoxicity call (relative viability < 0.9)). Conditions: 10 µM.
`C[C@@H]1CN([C@H](C)CO)C(=O)c2cc(NC(=O)Nc3ccccc3)ccc2O[C@@H]1CN(C)C(=O)Nc1ccc(C(F)(F)F)cc1` was tested, and the cytotoxicity call was “inactive”. In the case of `C[C@@H]1CCCCO[C@H](CN(C)CC2CCCCC2)[C@H](C)CN([C@@H](C)CO)C(=O)c2cc(NC(=O)Nc3cccc4ccccc34)ccc2O1`, the cytotoxicity call is reported as “active”. For `C[C@@H]1CN([C@H](C)CO)C(=O)c2cc(NC(=O)Nc3ccc(C(F)(F)F)cc3)ccc2O[C@@H]1CN(C)Cc1ccncc1`, the cytotoxicity call was “inactive”. In the case of `C[C@H]1CCCCO[C@@H](CN(C)C(=O)Nc2ccc3c(c2)OCO3)[C@@H](C)CN([C@@H](C)CO)C(=O)c2cc(NC(=O)Cc3ccccc3)ccc2O1`, the cytotoxicity call is reported as “inactive”. In the case of `C[C@@H]1O[C@@H](O[C@H]2[C@H](Oc3cc(O)c4c(c3)O[C@H](c3ccc(O)cc3)CC4=O)O[C@H](CO)[C@@H](O)[C@@H]2O)[C@H](O)[C@H](O)[C@H]1O`, the cytotoxicity call is reported as “inactive”. In the case of `C[C@H]1CN([C@@H](C)CO)C(=O)Cc2cc(NC(=O)Cc3ccccc3)ccc2O[C@H]1CN(C)S(=O)(=O)c1ccccc1`, the cytotoxicity call is reported as “inactive”. `Cc1ccc(S(=O)(=O)Nc2ccc3c(c2)C(=O)N([C@@H](C)CO)C[C@@H](C)[C@H](CN(C)Cc2ccc(C(F)(F)F)cc2)O3)cc1` was tested, and the cytotoxicity call was “inactive”. With `COc1ccc(S(=O)(=O)Nc2ccc3c(c2)C(=O)N([C@H](C)CO)C[C@H](C)[C@@H](CN(C)S(=O)(=O)c2ccc(OC)cc2)O3)cc1` the cytotoxicity call was “inactive”. `COc1ccc(NC(=O)Nc2ccc3c(c2)C(=O)N([C@H](C)CO)C[C@H](C)[C@H](CN(C)Cc2ccc(C(=O)O)cc2)OCCCC[C@H](C)O3)cc1` was tested, and the cytotoxicity call was “inactive”. `C[C@@H]1CN([C@@H](C)CO)C(=O)c2cc(NC(=O)Nc3cccc4ccccc34)ccc2O[C@@H]1CN(C)C(=O)Nc1cccc2ccccc12` was tested, and the cytotoxicity call was “active”. `C[C@@H]1CN([C@H](C)CO)C(=O)c2cc(NC(=O)Cc3cn(C)c4ccccc34)ccc2O[C@H]1CN(C)C(=O)Nc1ccc(C(F)(F)F)cc1` was tested, and the cytotoxicity call was “inactive”. `Cc1noc(C)c1NC(=O)N(C)C[C@@H]1Oc2ccc(NC(=O)C3CC3)cc2CC(=O)N([C@@H](C)CO)C[C@@H]1C` was tested, and the cytotoxicity call was “inactive”. With `C[C@H]1CN([C@@H](C)CO)C(=O)c2cccc(NC(=O)Nc3cccc4ccccc34)c2O[C@H]1CN(C)C(=O)Nc1ccc(F)cc1` the cytotoxicity call was “inactive”. `C[C@H]1CN([C@@H](C)CO)C(=O)c2cc(NC(=O)Nc3ccc(C(F)(F)F)cc3)ccc2O[C@@H]1CN(C)C(=O)Nc1ccccc1` was tested, and the cytotoxicity call was “inactive”. `C[C@@H]1CN([C@@H](C)CO)C(=O)c2cccc(NC(=O)c3ccncc3)c2O[C@H]1CN(C)Cc1ccc(-c2ccccc2)cc1` was tested, and the cytotoxicity call was “inactive”. With `COc1cc2c(NC3CCN(C(C)C)CC3)nc(N3CCC(F)(F)CC3)nc2cc1OCCCN1CCCC1` the cytotoxicity call was “active”. In the case of `O=C1C=CC(O)(/C=C/C(=O)O[C@@H]2[C@@H](O)[C@H](Oc3ccc(O)cc3)O[C@H](CO)[C@H]2O)C=C1`, the cytotoxicity call is reported as “inactive”. In the case of `COc1ccccc1CN1C[C@@H](C)[C@H](OC)CN(C)C(=O)c2cc(NC(=O)Nc3ccccc3OC)ccc2OC[C@H]1C`, the cytotoxicity call is reported as “inactive”. For `C[C@H]1CN([C@@H](C)CO)S(=O)(=O)c2ccc(C#Cc3ccc(F)cc3)cc2O[C@H]1CN(C)CC1CC1`, the cytotoxicity call was “inactive”. `C[C@H](CO)N1C[C@H](C)[C@H](CN(C)C(=O)Nc2ccc3c(c2)OCO3)Oc2c(NC(=O)C3CC3)cccc2C1=O` was tested, and the cytotoxicity call was “inactive”. For `CO[C@H]1CN(C)C(=O)c2cc(NC(=O)Nc3cccc(Cl)c3)ccc2OC[C@H](C)N(C(=O)Nc2c(C)noc2C)C[C@H]1C`, the cytotoxicity call was “inactive”. For `O=C(C[C@H]1C[C@H]2c3cc(NS(=O)(=O)c4ccc(F)cc4)ccc3O[C@H]2[C@@H](CO)O1)NC1CCCCC1`, the cytotoxicity call was “inactive”. With `O=C1CN(C(=O)c2ccccc2)C(=S)N1` the cytotoxicity call was “inactive”. In the case of `C[C@H](CO)N1C[C@H](C)[C@@H](CN(C)C(=O)Nc2ccc3c(c2)OCO3)OCCCC[C@H](C)Oc2ccc(NC(=O)C3CCCCC3)cc2C1=O`, the cytotoxicity call is reported as “inactive”. In the case of `CC(C)C[C@H]1NC(=O)[C@@H](CCCN)NC(=O)[C@H](C(C)C)NC(=O)[C@H]2CCCN2C(=O)[C@@H](Cc2ccccc2)NC(=O)[C@@H](CC(C)C)NC(=O)[C@@H](CCCN)NC(=O)[C@H](C(C)C)NC(=O)[C@H]2CCCN2C(=O)[C@@H](Cc2ccccc2)NC1=O`, the cytotoxicity call is reported as “active”. With `C[C@@H]1CCCCO[C@@H](CN(C)CC2CCCCC2)[C@H](C)CN([C@H](C)CO)C(=O)c2cc(NC(=O)Nc3ccc(F)cc3)ccc2O1` the cytotoxicity call was “inactive”. With `C[C@H]1CN([C@@H](C)CO)C(=O)c2cc(NC(=O)C3CCCCC3)ccc2O[C@@H]1CN(C)Cc1ccc(Cl)c(Cl)c1` the cytotoxicity call was “inactive”. `COc1ccc(COCC23Oc4ccccc4[C@H]([C@H]2CO[Si](C)(C)C(C)(C)C)n2c(c4ccccc4c(-c4ccccc4)c2=O)N3C)cc1` was tested, and the cytotoxicity call was “active”. In the case of `COc1ccc(NC(=O)Nc2ccc3c(c2)C(=O)N([C@H](C)CO)C[C@@H](C)[C@@H](CN(C)Cc2ccc(Cl)c(Cl)c2)OCCCC[C@H](C)O3)cc1`, the cytotoxicity call is reported as “inactive”. With `O=C(C[C@@H]1CC[C@H]2[C@@H](COC[C@H](O)CN2S(=O)(=O)c2ccc(Cl)cc2)O1)NCCN1CCCC1` the cytotoxicity call was “inactive”. For `C[C@@H]1CCCCO[C@@H](CN(C)C(=O)Nc2ccccc2)[C@H](C)CN([C@H](C)CO)C(=O)c2cc(NC(=O)Cc3ccccc3)ccc2O1`, the cytotoxicity call was “inactive”. With `C=CCC[C@@H](Cc1ccc(F)cc1)C(=O)OC[C@@H](Cc1c[nH]c2ccccc12)NC(=O)[C@@H](CC=C)CC(=O)N(CCO)Cc1ccccc1` the cytotoxicity call was “active”. In the case of `Cc1noc(C)c1S(=O)(=O)Nc1ccc2c(c1)C(=O)N([C@H](C)CO)C[C@H](C)[C@@H](CN(C)C(=O)NC(C)C)O2`, the cytotoxicity call is reported as “inactive”. In the case of `OC[C@H]1CC[C@@H]2O[C@H](CCc3ccc(C#Cc4ccccc4)cc3)[C@@H](n3cc(-c4ccccc4)nn3)C[C@@H]2O1`, the cytotoxicity call is reported as “inactive”. `C[C@@H]1CN([C@@H](C)CO)C(=O)c2cc(NC(=O)NC3CCCCC3)ccc2O[C@H]1CN(C)C(=O)Nc1cccc2ccccc12` was tested, and the cytotoxicity call was “inactive”. For `COCC#Cc1ccc([C@H]2[C@@H](CO)N3C(=O)CN(C(=O)c4cccnc4)C[C@@H]23)cc1`, the cytotoxicity call was “inactive”. With `C[C@H](CO)N1C[C@H](C)[C@H](CN(C)Cc2ccc(C(=O)Nc3ccccc3N)cc2)Oc2ccc(NC(=O)Cc3cn(C)c4ccccc34)cc2CC1=O` the cytotoxicity call was “active”. In the case of `Cc1noc(C)c1S(=O)(=O)Nc1cccc2c1O[C@H](CN(C)S(=O)(=O)c1ccccc1)[C@H](C)CN([C@@H](C)CO)C2=O`, the cytotoxicity call is reported as “inactive”. With `COc1cccc(NC(=O)C[C@H]2CC[C@H]3[C@H](COc4ccc(NC(=O)C5CCOCC5)cc4C(=O)N3C)O2)c1` the cytotoxicity call was “inactive”. With `[N-]=[N+]=NCCOCCNC(=O)CCCOc1ccc(CS(=O)c2nnc(-c3ccc(F)cc3)o2)nc1` (centres undefined) the cytotoxicity call was “active”. `CC(C)(C)[S@](=O)N1Cc2cc(C(=O)N[C@@H]3CCN(Cc4ccccc4)C3)nc(-c3cccc(-c4cccnc4)c3)c2[C@@H]1CCO` was tested, and the cytotoxicity call was “inactive”. `COc1ccc(S(=O)(=O)N(C)C[C@H]2OCCCC[C@@H](C)Oc3ccc(NC(=O)CCC(F)(F)F)cc3C(=O)N([C@@H](C)CO)C[C@@H]2C)cc1` was tested, and the cytotoxicity call was “inactive”. With `COc1ccc2ccccc2c1-c1c(OC)ccc2ccccc12` the cytotoxicity call was “inactive”. `COCCOC(=O)C1=C(C)NC(C)=C(C(=O)OCC=Cc2ccccc2)C1c1cccc([N+](=O)[O-])c1` (centres undefined) was tested, and the cytotoxicity call was “inactive”. In the case of `C[C@H](CO)N1C[C@H](C)[C@@H](CN(C)C(=O)Nc2ccc(C(F)(F)F)cc2)Oc2c(NS(C)(=O)=O)cccc2C1=O`, the cytotoxicity call is reported as “inactive”. With `C[C@@H]1CN([C@@H](C)CO)C(=O)c2cc(NC(=O)Cc3ccccc3)ccc2O[C@@H](C)CCCCO[C@@H]1CN(C)C(=O)Nc1ccccc1` the cytotoxicity call was “inactive”. In the case of `CN1C(=O)c2cc(NC(=O)Nc3cccc(C#N)c3)ccc2OC[C@H]2O[C@@H](CC(=O)Nc3ccc4c(c3)CCC4)CC[C@@H]21`, the cytotoxicity call is reported as “inactive”. For `C[C@@H]1CN([C@@H](C)CO)C(=O)c2cc(NC(=O)Nc3ccc4c(c3)OCO4)ccc2O[C@H]1CN(C)Cc1ccc(Cl)c(Cl)c1`, the cytotoxicity call was “inactive”. For `Nc1ncnc2c1ncn2[C@H]1C[C@H](O)[C@@H](CO)O1`, the cytotoxicity call was “inactive”. `CCOC(=O)c1c(CN2CCN(c3ccccc3C)CC2)n(-c2ccccc2)c2cc(Br)c(O)cc12` was tested, and the cytotoxicity call was “active”. In the case of `Cc1noc(C)c1NC(=O)Nc1ccc2c(c1)C(=O)N([C@H](C)CO)C[C@H](C)[C@H](CN(C)C(=O)Nc1ccccc1)OCCCC[C@@H](C)O2`, the cytotoxicity call is reported as “inactive”. `C[C@@H]1CCCCO[C@@H](CN(C)Cc2ccc(C(F)(F)F)cc2)[C@@H](C)CN([C@@H](C)CO)C(=O)c2cc(NS(=O)(=O)c3ccc(Cl)cc3)ccc2O1` was tested, and the cytotoxicity call was “inactive”. With `CO[C@H]1CN(C)C(=O)c2cc(NC(=O)c3ccc(F)cc3)ccc2OC[C@@H](C)N(C(=O)CN(C)C)C[C@@H]1C` the cytotoxicity call was “inactive”. In the case of `CN1CCN(C(=O)C[C@@H]2CC[C@@H]3[C@H](COC[C@@H](O)CN3Cc3ccc4c(c3)OCO4)O2)CC1`, the cytotoxicity call is reported as “inactive”.
